ST2 IL33 inh – inhibitors of human ST2 (IL1RL1) binding to IL-33; Q01638; AlphaLISA ST2-Fc/biotin-IL-33 interaction, 1 h; inhibition, % for hits at 17 µM; 78,000 compounds, 2.3% hits; in the data active means inhibition above about 30%
Target sequence (Q01638 whole entry, looked up): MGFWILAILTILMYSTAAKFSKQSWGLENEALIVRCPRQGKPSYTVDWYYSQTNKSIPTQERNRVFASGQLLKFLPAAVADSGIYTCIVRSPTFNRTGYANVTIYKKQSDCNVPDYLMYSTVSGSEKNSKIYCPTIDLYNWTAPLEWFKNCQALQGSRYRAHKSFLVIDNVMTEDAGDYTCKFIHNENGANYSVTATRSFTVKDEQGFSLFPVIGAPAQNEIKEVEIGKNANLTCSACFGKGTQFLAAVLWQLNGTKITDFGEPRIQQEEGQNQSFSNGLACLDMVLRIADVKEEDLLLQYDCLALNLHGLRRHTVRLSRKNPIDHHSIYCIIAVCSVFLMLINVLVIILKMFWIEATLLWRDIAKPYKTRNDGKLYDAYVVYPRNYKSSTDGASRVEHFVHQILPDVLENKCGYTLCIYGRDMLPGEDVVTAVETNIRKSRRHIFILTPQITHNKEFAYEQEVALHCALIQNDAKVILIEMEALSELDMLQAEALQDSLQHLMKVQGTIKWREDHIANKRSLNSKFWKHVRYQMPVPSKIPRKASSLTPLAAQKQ
* = called active by the depositor; i = inactive; ! = a repeat was not active. This excerpt belongs to a sample that is enriched for hits.

SMILES	ST2 IL33 inh
CCOc1ccc(C(=O)Nc2ccc3oc(-c4ccncc4)nc3c2)cc1[N+](=O)[O-]	i
Cn1c(=O)c2c(nc3n(CCCO)c(-c4ccc(F)cc4)cn23)n(C)c1=O	i
O=C(Nc1ccc(Cl)cc1)c1cnccn1	i
Cc1nn(-c2ccccc2)c2sc(C(=O)NCCCO)cc12	i
CCc1nc2nc(C)[nH]n2c(=O)c1NC(=O)Nc1cccc(C)c1	i
CC(C)NC(=O)N1CCC[C@@H](O)[C@H](NC(=O)c2ccc(OCc3ccccc3)cc2)C1	i
O=C(c1ccccc1NS(=O)(=O)c1ccc(Br)cc1)N1CCCC1	i
CC1=NN(c2ccc(C(=O)O)cc2)C(=O)/C1=C\c1ccc(Br)cc1	i
O=C(Cn1c(=O)oc2ccccc21)Nc1ccc(Cl)cc1Cl	46%*
COc1cc(/C=C2/C=C(c3ccccc3)OC2=O)cc(OC)c1OC	61%*
COc1ccc(C2C(C#N)=C(N)OC3=C2C(=O)CC(C)(C)C3)cc1Br (centres undefined)	i
C=CCN(C(=O)C1CCC(CNS(=O)(=O)c2cccc3nsnc23)CC1)c1ccccc1 (centres undefined)	i
CCN1CCN(CCCNC(=O)c2cccn2-c2nnc(N3CCCCC3)s2)CC1	i
CCCCN(CCCC)S(=O)(=O)c1ccc(C(=O)Nc2nnc(-c3ccc(F)cc3)o2)cc1	i
CC(C)COC(=O)C1C2C=CC3(CN(c4cccc(Cl)c4)C(=O)C13)O2 (centres undefined)	i
O=c1c2c(nc(SCc3ccc(F)cc3)n1-c1ccc(F)cc1)CCS2	i
Cc1ccc(CN2CCN(C3CCN(Cc4ccccc4)CC3)CC2CCO)o1 (centres undefined)	i
Clc1ccc(C2Oc3ccccc3C3=C2C(c2ccccc2)n2ncnc2N3)cc1 (centres undefined)	i
NC(=NS(=O)(=O)c1cccs1)c1ccccc1	i
Fc1cnc(NCCc2cccs2)nc1N1CCOCC1	i
COc1ccc(NS(C)(=O)=O)cc1	i
O=C1c2ccc([N+](=O)[O-])cc2C(=O)N1CNc1ccc(I)cc1	i
Fc1ccc(C2Nc3ccc(Cl)cc3C3C=CCC32)cc1 (centres undefined)	i
CCOC(=O)c1cccc(NC(=O)N[C@H]2CO[C@H]3[C@@H]2OC[C@H]3OC(=O)Nc2ccccc2)c1	i
CCCn1ncc(CN2CCCC(CCC(=O)Nc3ccc(C(F)(F)F)cc3)C2)c1C (centres undefined)	i
SMILES	ST2 IL33 inh
COc1ccccc1NC(=O)C1c2cc(OC)c(OC)cc2C(=O)N(C)C1c1ccccc1F (centres undefined)	i
COc1cc(Br)ccc1NC(=O)CN1CCN(C)CC1	i
c1ccc(C2Oc3ccccc3C3CC(c4cccs4)=NN32)cc1 (centres undefined)	34%*
Oc1ccc(Nc2nc(-c3ccccn3)cs2)cc1	i
CCN(C)c1ccc(/C=C2/C(=O)NN(c3ccc(Cl)c(Cl)c3)C2=O)cc1	i
COc1ccc(N=Cc2c(O)n(-c3ccccc3C)c(=O)c3ccccc23)cc1OC	48%*
Cc1cnc2c(C(=O)N(C)C(C)Cc3ncccc3C)cnn2c1 (centres undefined)	i
CN(CCCNC(=O)Cn1nc(-c2ccccc2)ccc1=O)Cc1ccccc1	i
Cn1c(OCc2cccnc2)nc2c1c(=O)n(Cc1ccc(Cl)cc1)c(=O)n2C	i
CC(C)Cc1cc(C(=O)N2CCCC3(CCNCC3)CC2)nc(=O)[nH]1	i
COc1cccc(NC(=O)NC[C@H]2O[C@@H](CO)[C@@H](O)[C@H]2N2CCC(C)CC2)c1	i
Cc1c(C)n(CC(O)CN2CCOCC2)c2ccccc12 (centres undefined)	i
O=C(CSc1nc2c(c(=O)n1-c1ccccc1)SCC2)NCc1ccccc1	i
COc1ccc(CCC2CCCN(C(=O)c3ccccn3)C2)cc1 (centres undefined)	i
CCCCOc1ccc(OCCCC)c2c1nc(-c1ccccc1NC)c(=O)n2C	69%*
Cc1ccc(C(=O)Nc2ccc(N3CCCC3)cc2)cc1Cl	53%*
Fc1cccc2sc(N3CCc4ccccc4C3)nc12	i
COc1ccc(C2C(C#N)=C(N)Oc3cc(C)oc(=O)c32)cc1OCc1ccccc1 (centres undefined)	32%*
CCOc1ccc(NS(=O)(=O)c2ccc(Br)s2)cc1	i
Cn1c(=O)c2c(nc(N3CCCCC3)n2Cc2c(Cl)cccc2Cl)n(C)c1=O	31%*
CS(=O)(=O)c1ccc(CN2C[C@H](O)C[C@H]2c2nc(-c3ccc(OC(F)(F)F)cc3)no2)cc1	32%*
CC1CCN(c2nc3c(c(=O)n(C)c(=O)n3C)n2Cc2c(F)cccc2Cl)CC1	i
CCCn1cnc2c1CN(C(=O)c1ccc(N(C)C)cc1)[C@H](C(=O)OC)C2	i
Oc1oc(-c2ccccc2)nc1C=Nc1cccc(Cl)c1	i
COc1ccc2cc(C3CN(CCn4cccn4)CCO3)ccc2c1 (centres undefined)	i
SMILES	ST2 IL33 inh
CC(=O)c1cccc(CN2CCCC(CO)(Cc3cccc(Cl)c3)C2)c1 (centres undefined)	i
COc1ccccc1NC(=O)C1c2cc(OC)c(OC)cc2C(=O)N(C)C1c1cccs1 (centres undefined)	i
CCN(CC)c1ccc(C=Nc2cc(Cl)ccc2O)c(O)c1	i
O=C(CCCN1C(=O)S/C(=C\C=C\c2ccccc2)C1=O)Nc1ccc(C(=O)O)cc1	32%*
N#CC(NC(=O)c1ccc(Cl)cc1)=C(Cl)Cl	i
Cc1cc(C)c(S(=O)(=O)Nc2ccc(S(=O)(=O)Nc3ncccn3)cc2)c(C)c1	i
CCCOc1ccc(NC(=O)C(=O)NCCc2ccc(OC)c(OC)c2)cc1	i
Cc1cccc(NC(c2cccc(Cl)c2)c2ccc3cccnc3c2O)n1 (centres undefined)	34%*
COc1ccc(NC(=O)C(c2ccccc2)c2ccccc2)cc1	i
Cc1ccccc1Cn1c(=O)n(CCCC(=O)NCc2ccco2)c(=O)c2sccc21	33%*!
O=C(O)c1ccc(N2C(=O)CC(N3CCN(c4ccccn4)CC3)C2=O)cc1 (centres undefined)	i
Cc1cc(C)n(CCNC(=O)CCNC(=O)c2ccccc2F)c(=O)n1	i
O=C(NC1CCCCC1)c1cc(-c2ccc3c(c2)OCO3)on1	i
O=C(O)CCCC(=O)Nc1ccc(C(=O)O)cc1	i
Nc1nc(-c2ccccc2)c(Br)c(=O)[nH]1	i
O=C1/C(=C\c2cccc([N+](=O)[O-])c2)N=C2CCCCCN12	36%*
OC1CCN(Cc2ccc(Cl)c(Cl)c2)CC1	i
COc1cc(C)c(S(=O)(=O)N2CCN(c3nc(C)cc(N4CCOCC4)n3)CC2)cc1C	i
Cc1nnc(SCC(=O)Nc2nc3ccccc3s2)s1	i
COc1ccc(C(C)(C)C)cc1S(=O)(=O)N1CCNC(C(=O)O)C1 (centres undefined)	i
O=C(c1ccccc1[N+](=O)[O-])N1CCCCC1	i
Cc1cc(C)n(-c2cccc3cccnc23)n1	i
O=C(O)c1ccc(NCc2cccs2)cc1	i
Cc1cccc(N=Cc2c(Nc3cccc(C)c3)nc3ccccn3c2=O)c1	44%*
Cc1ccc(C(=O)c2ccc(Cl)cc2)cc1[N+](=O)[O-]	42%*
SMILES	ST2 IL33 inh
CCN(CC)CCCNC(=O)c1cnn2c(C)c(Cc3c(F)cccc3Cl)c(C)nc12	i
COc1cc(OC)cc(C(=O)Nc2ccc(S(=O)(=O)Nc3cc(OC)ncn3)cc2)c1	i
O=C1CCCCCN1CC(=O)N(Cc1ccsc1)CC1CCCO1 (centres undefined)	i
COc1ccc(C=C2C(=O)OC(C)(C(C)(C)C)OC2=O)cc1OC (centres undefined)	i
COc1ccccc1CNC(=O)C1c2cc(OC)c(OC)cc2C(=O)N(C)C1c1ccccc1F (centres undefined)	i
Cc1ccc(-c2[nH]nc3c2C(c2ccccc2F)C(C#N)=C(N)O3)cc1 (centres undefined)	i
Cc1cccc(Nc2c3c4c(cccc4n(C)c2=O)C(=O)c2ccccc2-3)c1	i
Cc1ccc(COc2ccc(/C=C3\SC(=O)N(CC(=O)N4CCOCC4)C3=O)cc2)cc1	i

Source: PubChem (Paczesny and Yang Labs, IUPUI and University of Michigan)
